Experimental data published in PubChem BioAssay AID504467 (National Center for Advancing Translational Sciences (NCATS), 2011).
The whole screen tested about 330,000 compounds, of which about 7,700 (2.3%) were called active. Not shown: some 26% with an inconclusive outcome. Calls come from the whole dose curve; as a rule, active = well fitted inhibition curve with a large enough effect; inconclusive = small, poorly fitted or top-dose-only effect, or effect the other way; inactive = flat fitted curve, though single readings scatter. For the sample, actives were picked, then their nearest neighbours and some compounds at random.
% is set by controls: 0 for no effect and ±100 for the full control effect; potency is the fitted concentration of half-maximal effect.

Test: qHTS screen for small molecules that inhibit ELG1-dependent DNA repair in human embryonic kidney (HEK293T) cells expressing luciferase-tagged ELG1; note: nearly all actives have a fitted effect of over 55% in size
Conditions: HEK293T ELG1-luciferase reporter, luminescence, 16 h, DNA damage induced by 5-fluorouridine; series mostly up to 46.1 µM; activity change, negative = inhibition: at the top concentration
Procedure, shortened: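 Luminescence from the luciferase reporter, measured 30 min after ONE-Glo reagent at room temperature, was the read-out. Beforehand, 2,000 cells per well were exposed for 16 hr at 37 °C to 5-fluorouridine together with compound or vehicle.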
For `CC1(C)CC(=O)C=C(c2ccc(Cl)c(C(F)(F)F)c2)C1`, the “activity change, negative = inhibition” value was 12.4% (inactive).
With `O=C(Nc1ccccc1N1CCCC1)c1ccc(F)c(S(=O)(=O)N2CCOCC2)c1` the “activity change, negative = inhibition” value was 6.03% (inactive).
In the case of `CC(C)C[C@H]1CN=C(Nc2ccccc2)N1CC1CCCCC1`, the “activity change, negative = inhibition” value is reported as -13.2% (inactive).
In the case of `O=S(=O)(c1ccc(NC(=S)NN=C(C2CC2)C2CC2)cc1)N1CCOCC1`, the “activity change, negative = inhibition” value is reported as 7.52% (inactive).
For `C=C(C)COc1ccc(-c2ncncc2-c2ccc(OC)cc2)c(O)c1`, the Potency was 16.4 µM (active).
With `COc1ccccc1CNC(=O)COn1nnc2ccc(S(=O)(=O)N3CCOCC3)cc21` the “activity change, negative = inhibition” value was -1.32% (inactive).
In the case of `COc1ccc(/C(C)=N/Nc2cc(C(F)(F)F)ccc2Cl)c(OC)c1`, the “activity change, negative = inhibition” value is reported as -5.75% (inactive).
With `COC(=O)[C@]1(Cc2ccccc2)N[C@H](CN(C)S(=O)(=O)c2ccc(F)cc2)[C@@H]2C(=O)N(Cc3ccccc3)C(=O)[C@@H]21` the “activity change, negative = inhibition” value was -21.5% (inactive).
In the case of `CCN(CC(=O)NCCc1ccccc1)S(=O)(=O)c1ccc(C)cc1`, the “activity change, negative = inhibition” value is reported as -15.1% (inactive).
With `C=CCn1c(SCC(=O)NC(=O)Cc2ccccc2)nc2ccccc2c1=O` the “activity change, negative = inhibition” value was 3.04% (inactive).
With `CN(CC1CCCO1)S(=O)(=O)c1ccc(C(=O)Nc2ccc(F)cc2)cc1` (stereo unspecified) the Potency was 4.11 µM (active).
In the case of `CC[C@]12c3[nH]c4ccc(Cl)cc4c3CCN1C(=O)[C@@H](CC(=O)NCCCOC)C[C@@H]2C(=O)N1CCN(C(=O)C2CC2)CC1`, the “activity change, negative = inhibition” value is reported as -3.04% (inactive).
For `COc1ccc(OCCC(=O)c2ccc(OC)cc2)cc1`, the “activity change, negative = inhibition” value was 4.01% (inactive).
For `Cc1nn(-c2ccccc2)c(C)c1/C=N/NC(=O)CSc1nc2ccccc2c(=O)n1-c1ccccc1`, the Potency was 16.4 µM (active).
With `CCCNC(=O)CSc1nc(Cc2ccccc2)nc2ccccc12` the “activity change, negative = inhibition” value was -13.7% (inactive).
For `O=C1C=CN2CCCC2CC1` (stereo unspecified), the “activity change, negative = inhibition” value was 3.43% (inactive).
In the case of `Cc1ncn(C23CC4CC(CC(O)(C4)C2)C3)n1`, the “activity change, negative = inhibition” value is reported as 3.68% (inactive).
For `Cc1ccc(CN2CC(C(=O)NNC(=O)Cn3ccc(C(F)(F)F)n3)CC2=O)cc1` (stereo unspecified), the “activity change, negative = inhibition” value was -0.475% (inactive).
For `Cc1ccc(S(=O)(=O)NCc2ccc(C(=O)NC3CCC(C)CC3)cc2)cc1` (stereo unspecified), the “activity change, negative = inhibition” value was 0.703% (inactive).
For `Cc1nc2ccc(NC(=O)C3CCCCC3)cc2s1`, the “activity change, negative = inhibition” value was 11.8% (inactive).
For `O=C(CCNC(=O)c1ccccc1Cl)NN=Cc1ccco1`, the “activity change, negative = inhibition” value was 2.44% (inactive).
With `FC(F)(F)c1ccc2c3n(nc2c1)CCN=C3c1ccc(Cl)cc1` the “activity change, negative = inhibition” value was 20% (inactive).
For `CC(C)(C)OC(=O)C[C@@H]1C/C=C\C[C@@H](CC(=O)N[C@H](CO)Cc2ccccc2)C(=O)NCCOC1=O`, the “activity change, negative = inhibition” value was 0.537% (inactive).
With `NC(=O)c1cc(S(=O)(=O)NCCCc2ccco2)cs1` the “activity change, negative = inhibition” value was 0.127% (inactive).
In the case of `Cc1ccc(C(=O)O)cc1NC(=O)c1ccc(Cn2nc(C)c(Cl)c2C)o1`, the “activity change, negative = inhibition” value is reported as 4.59% (inactive).
For `CCOC(=O)C1=C(CCc2ccccc2)NC(=O)NC1c1ccc2ccccc2c1` (stereo unspecified), the “activity change, negative = inhibition” value was -12.5% (inactive).
In the case of `COc1ccc(C2=Nn3c(nnc3-c3ccccc3OC)SC2)cc1OC1CCCC1`, the Potency is reported as 20.6 µM (active).
In the case of `Cc1ccc(NC(=O)CN(C)C(=O)c2cccc(S(=O)(=O)N3CCCC3)c2)cc1`, the “activity change, negative = inhibition” value is reported as 7.43% (inactive).
In the case of `CCN(CC)c1ccc(NC(=O)C2CCC(CNc3c(N4CCCC4)c(=O)c3=O)CC2)c(C)c1` (stereo unspecified), the “activity change, negative = inhibition” value is reported as -13.2% (inactive).
In the case of `Cc1cc(C)c2nc(N(CCN(C)C)C(=O)/C=C/c3cccs3)sc2c1`, the “activity change, negative = inhibition” value is reported as -3.07% (inactive).
In the case of `N#Cc1ccccc1S(=O)(=O)N1CCN(Cc2c(O)ccc3ccccc23)CC1`, the “activity change, negative = inhibition” value is reported as -3.58% (inactive).
In the case of `CCN(c1ccccc1)S(=O)(=O)c1ccc(C(=O)Nc2nccs2)cc1`, the “activity change, negative = inhibition” value is reported as -19.3% (inactive).
With `Cc1ccccc1CSCCNC(=O)c1ccc(Cl)c(S(=O)(=O)N2CCOCC2)c1` the Potency was 18.4 µM (active).
For `COc1ccccc1C(=O)NCCC(=O)NCC(c1ccco1)N1CCCCC1` (stereo unspecified), the “activity change, negative = inhibition” value was 10.2% (inactive).
For `COc1cc(SC)ccc1C(=O)N(Cc1ccccc1)c1ccccc1`, the “activity change, negative = inhibition” value was -10.4% (inactive).
In the case of `O=C(c1cc(-c2ccc(Cl)s2)nc2ccccc12)N1CCOCC1`, the “activity change, negative = inhibition” value is reported as -3.24% (inactive).
In the case of `CC(Nc1nc(C(F)(F)F)nc2ccccc12)c1cccs1` (stereo unspecified), the “activity change, negative = inhibition” value is reported as -9.25% (inactive).
In the case of `Cc1cccc(OCC(=O)NC(=S)Nc2ccccc2N2CCOCC2)c1`, the “activity change, negative = inhibition” value is reported as -5.56% (inactive).
With `CC(=O)c1cccc(NC(=O)C2CCN(C(=O)c3ccccc3Cl)CC2)c1` the “activity change, negative = inhibition” value was -26% (inactive).
In the case of `CCOc1ccc(-n2c(O)c(/C=N/Nc3nc(C)cc(C)n3)c3ccccc3c2=O)cc1`, the Potency is reported as 14.6 µM (active).
In the case of `Cc1cc(Br)ccc1NC(=O)c1cnc(N2CCN(c3ccccn3)CC2)c2ccccc12`, the Potency is reported as 11.6 µM (active).
In the case of `COC(=O)C1CCN(C(=O)NC2CC(=O)N(c3ccc4c(c3)OCCO4)C2)CC1` (stereo unspecified), the “activity change, negative = inhibition” value is reported as 5.95% (inactive).
With `O=C(Nc1ccccc1-c1nnn(CC(=O)N2CCN(c3ccccc3)CC2)n1)c1cccs1` the Potency was 23.1 µM (active).
With `Cc1ccc(S(=O)(=O)N2[C@@H](c3ccccc3F)C(C(=O)O)=CC[C@H]2c2ccc(Cl)cc2)cc1` the “activity change, negative = inhibition” value was 3.35% (inactive).
In the case of `Cc1nc(-c2ccc(F)cc2)c(CC(=O)Nc2cccc(S(=O)(=O)N3CCOCC3)c2)s1`, the “activity change, negative = inhibition” value is reported as -9.34% (inactive).
For `COc1ccc2nc(Nc3nc4ccc(NC(C)=O)cc4s3)sc2c1`, the “activity change, negative = inhibition” value was 14.9% (inactive).
In the case of `CCC(C(=O)NC1CCCC1)N(C(=O)Cn1nnc(-c2ccc(C)o2)n1)c1ccc(OC)c(OC)c1` (stereo unspecified), the “activity change, negative = inhibition” value is reported as 17.5% (inactive).
For `COC(=O)COc1ccc(S(=O)(=O)N2CCOCC2)cc1`, the “activity change, negative = inhibition” value was -1.32% (inactive).
For `O=C(N/N=C/C=C/c1ccccc1)C1CC1(c1ccccc1)c1ccccc1` (stereo unspecified), the “activity change, negative = inhibition” value was 3.5% (inactive).
For `Cc1cc(C)c(-c2csc(NC(=O)CCCc3nc4ccccc4c(=O)[nH]3)n2)c(C)c1`, the Potency was 5.17 µM (active).
With `COc1ccc(C(=O)Nc2ccccc2C(=O)NCc2ccco2)cc1` the “activity change, negative = inhibition” value was -5.84% (inactive).
In the case of `COc1ccc(-n2c(C)cc(C(=O)CSc3nnc(-c4cccs4)o3)c2C)cc1`, the Potency is reported as 6.51 µM (active).
With `CCc1ccc(Nc2n[n+](-c3ccccc3)c(-c3cccc(Cl)c3Cl)s2)cc1` the “activity change, negative = inhibition” value was -28.7% (inactive).
In the case of `CN(CC(=O)NCCc1ccc(S(N)(=O)=O)cc1)CC(=O)Nc1ccc(F)c(F)c1F`, the “activity change, negative = inhibition” value is reported as 6.42% (inactive).
For `CC(OC(=O)CNC(=O)c1ccco1)C(=O)Nc1ccc(Cl)cn1` (stereo unspecified), the “activity change, negative = inhibition” value was 24.7% (inactive).
In the case of `COc1ccc(C(CCN(Cc2ccc(OC)c(OC)c2)C(=O)CCl)c2ccccc2)cc1` (stereo unspecified), the Potency is reported as 20.6 µM (active).
For `CCOc1ccc(NC(=O)CSc2nc3ccccc3c(=O)n2Cc2cccs2)cc1`, the “activity change, negative = inhibition” value was 21% (inactive).
In the case of `Cc1ccccc1Nc1nnc(C)c(=O)[nH]1`, the “activity change, negative = inhibition” value is reported as 1.45% (inactive).
For `O=C(CN1CCN(S(=O)(=O)/C=C/c2ccccc2)CC1)Nc1ccc(N2CCOCC2)cc1`, the “activity change, negative = inhibition” value was 12.1% (inactive).
In the case of `COc1ccc(S(=O)(=O)N2CCN(CC(=O)N3CCOCC3)CC2)cc1OC`, the “activity change, negative = inhibition” value is reported as 11.6% (inactive).
With `COc1cccc(NC(=O)C2CCCN(c3ncnc4c3nc3n4CCCCC3)C2)c1` (stereo unspecified) the Potency was 14.6 µM (active).
